Experimental data from PubChem BioAssay (EPA / NIEHS).
The source made the active and inactive calls. Rule for the calls: active = hit-call score of the fitted dose curve at least 0.9, where 1 is the maximum; inactive = score below 0.9.

What follows are molecules tested against Cellular tumor antigen p53 (Homo sapiens) (UniProt P04637) (assay: ATG_p53_CIS: Attagene CIS-FACTORIAL HepG2 Assay for human p53 Transcription Factor (AID 2282994)). Conditions: HepG2 p53 cis-element reporter, Attagene mRNA; actives raise or lower the signal.
Sequence of Cellular tumor antigen p53 (Homo sapiens) (P04637 whole entry, looked up): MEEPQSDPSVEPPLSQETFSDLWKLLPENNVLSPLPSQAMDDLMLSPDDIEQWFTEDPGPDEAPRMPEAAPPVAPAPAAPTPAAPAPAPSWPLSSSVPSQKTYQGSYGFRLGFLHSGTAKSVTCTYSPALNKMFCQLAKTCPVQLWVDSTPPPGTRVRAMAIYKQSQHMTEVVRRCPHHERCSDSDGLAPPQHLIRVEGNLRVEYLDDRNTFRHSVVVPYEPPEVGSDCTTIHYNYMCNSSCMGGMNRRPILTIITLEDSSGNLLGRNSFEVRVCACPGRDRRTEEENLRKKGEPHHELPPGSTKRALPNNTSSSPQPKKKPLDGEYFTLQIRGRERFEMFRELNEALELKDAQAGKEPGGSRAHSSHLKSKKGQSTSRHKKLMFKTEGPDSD
Experimental: ATG_CIS is a cell-based, multiplexed-readout assay that uses HepG2, a human liver cell line, with measurements taken at 24 hours after chemical dosing in a 24-well plate.ATG_p53_CIS is one of 52 assay component(s) measured or calculated from the ATG_CIS assay. It is designed to make measurements of mRNA induction, a form of inducible reporter, as detected with fluorescence intensity signals by Reverse transcription polymerase chain reaction (RT-PCR) and Capillary electrophoresis technology.Data from the assay component ATG_p53_CIS was analyzed into 1 assay endpoint. This assay endpoint, ATG_p53_CIS, was analyzed with bidirectional fitting relative to DMSO as the negative control and baseline of activity. Using a type of inducible reporter, measures of mRNA for gain or loss-of-signal activity can be used to understand the reporter gene at the transcription factor-level as they relate to the gene TP53. Furthermore, this assay endpoint can be referred to as a primary readout, because this assay has produced multiple assay endpoints where this one serves a reporter gene function. To generalize the intended target to other relatable targets, this assay endpoint is annotated to the dna binding intended target family, where the subfamily is tumor suppressor.
Human liver HepG2 cells are transiently transfected with multiple reporter transcription units (MRTUs) in 6-well plates using FuGene 6 reagent (Roche; 3 ml FuGene/1 mg DNA). The MRTU constructs are regulated by a cis-regulating element (promoter). […] A major difference between the CIS and TRANS system is that in CIS activities of endogenous TFs are measured, whereas the TRANS assay evaluates changes in activities of exogenous, chimeric NR-Gal4 proteins. […] At the end of 24 hour incubation, total RNA was isolated using TriZol reagent (Invitrogen). The isolated RNA is then reverse-transcribed using oligo(dT) primer and Mo-MLV reverse transcriptase (Invitrogen) with DNAse I (Ambion) treatment for 30 min. The one-tenth of the produced cDNA was amplified by PCR using Taq DNA polymerase (Invitrogen) and two reporter sequence-specific primers. The PCR products were fluorescently labeled by primer extension with 6-arboxyfluorescein (6-FAM) 5'-labeled reporter sequence-specific primer (2 min at 95 C, 20 s at 68 C and 10 min at 72 C) and these products were digested with 5U of HpaI (New England Biolabs) for 2h at 37 C. The fragments were purified using Qiaquick PCR columns (Qiagen), analyzed on an ABI 3130xL genetic analyzer (Applied Biosystems) with peak positions identified by using a set of X-rhodamine (ROX)-labeled MapMarker1000 molecular weight standards (BioVentures). The raw capillary electrophoresis data was processed using Attagraph software (Attagene).
C=C1[C@H]2CC[C@@H]3[C@H]2C(C)(C)CCC[C@]13C was tested, and the outcome was “inactive”.
With Cc1cccc(N)n1 the outcome was “inactive”.
With CCOc1nc(F)cc2nc(S(=O)(=O)Nc3c(Cl)cccc3C(=O)OC)nn12 the outcome was “inactive”.
With CC(C)c1ccc2c(C(C)C)cc(C(C)C)c(S(=O)(=O)O)c2c1 the outcome was “inactive”.
For O=[N+]([O-])c1ccc(CO)cc1, the outcome was “inactive”.
CC(=O)OC(C)C was tested, and the outcome was “inactive”.
C=CC(=O)OCCOC(=O)C=C was tested, and the AC50 was 48 µM (active).
In the case of CCOC(=O)NNc1nncc2ccccc12, the outcome was “inactive”.
In the case of CCCCOCCOC(=O)COc1nc(Cl)c(Cl)cc1Cl, the outcome was “inactive”.
In the case of Cc1cccc(C(=O)O)c1, the outcome was “inactive”.
With CCOC(=O)N1CCC(=C2c3ccc(Cl)cc3CCc3cccnc32)CC1 the AC50 was 7.13 µM (active).
In the case of O=c1n(CCO)c(=O)n(CCO)c(=O)n1CCO, the outcome was “inactive”.
For CCCCCC/C=C\CCCCCCCC(=O)O, the outcome was “inactive”.
With NNC(=O)c1cccc(C(=O)NN)c1 the outcome was “inactive”.
In the case of FC(F)(F)C(=NOCC1OCCO1)c1ccc(Cl)cc1, the outcome was “inactive”.
With Cc1cnc(NC(=O)C2=C(O)c3ccccc3S(=O)(=O)N2C)s1 the outcome was “inactive”.
In the case of Cc1ccccc1C, the outcome was “inactive”.
For CC(C)=CCCC(C)C=O (stereo not given), the outcome was “inactive”.
c1ccc2c(c1)ccc1cc3c(ccc4ccccc43)cc12 was tested, and the outcome was “inactive”.
CCOC(F)(F)C(F)(F)C(F)(F)C(F)(F)F was tested, and the outcome was “inactive”.
Cc1cc(C)c(C)cc1C was tested, and the outcome was “inactive”.
With COCCOCCOCCOCCOC the outcome was “inactive”.
In the case of CCC(CO)CO, the outcome was “inactive”.
CCCC(=O)OCc1ccccc1 was tested, and the outcome was “inactive”.
For c1ccc(-c2ccccn2)nc1, the outcome was “inactive”.
With Cc1ccc([N+](=O)[O-])cc1S(=O)(=O)O the outcome was “inactive”.
For CCC(C)OC(=O)c1ccc(O)cc1 (stereo not given), the outcome was “inactive”.
For COc1cc(NC(=O)CC(C)=O)c(OC)cc1Cl, the outcome was “inactive”.
In the case of CCOC(=O)Cc1cccc2ccccc12, the outcome was “inactive”.
COC(=O)c1sccc1S(N)(=O)=O was tested, and the outcome was “inactive”.
With CC(C)COC(=O)C=Cc1ccccc1 the outcome was “inactive”.
With NC(=O)OCC(COC(N)=O)c1ccccc1 the outcome was “inactive”.
COc1ccc(-c2coc3cc(O)ccc3c2=O)cc1 was tested, and the outcome was “inactive”.
With CCOc1ccc(N)c([N+](=O)[O-])c1 the outcome was “inactive”.
C1=Cc2ccccc2C1 was tested, and the outcome was “inactive”.
In the case of CCCCCCC1(C)CCC(=O)O1 (stereo not given), the outcome was “inactive”.
CC(C)(C)c1n[nH]c(=O)n(N)c1=O was tested, and the outcome was “inactive”.
In the case of O=C(Nc1cccc(C(F)(F)F)c1)c1cc(Br)cc(Br)c1O, the AC50 was 147 µM (active).
With Cc1cc(C)c(C(=O)O)c(C)c1 the outcome was “inactive”.
CC1=Nc2ccc3ccccc3c2C1(C)C was tested, and the outcome was “inactive”.
